According to PubChem BioAssay (EPA / NIEHS):
Calls of active or inactive are those of the source. Rule for the calls: active = hit-call score of the fitted dose curve at least 0.9, where 1 is the maximum; inactive = score below 0.9.

Key:
[1] = APR_HepG2_P-H2AX_72hr: Apredica 72-hour HepG2 Assay for H2AX Phosphorylation (AID 2282916); details: imaging, actives raise or lower the signal;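 note: phospho-histone H2A.x immunostain intensity per cell marking DNA damage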
In short: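 HepG2 cells treated 72 h at 0.39–200 uM, 0.5% DMSO final, duplicates. Formaldehyde-fixed, Triton-permeabilised, immunostained for phospho-H2A.x with Hoechst; fluorescence imaged at 20x, bidirectional fit versus DMSO.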

[2] = APR_HepG2_MitoMembPot_72hr: Apredica 72-hour HepG2 Assay for Mitochondrial Membrane Potential (AID 2282917); details: imaging, actives raise or lower the signal
In short: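 HepG2 cells exposed 72 h to compounds at 0.39–200 uM (0.5% v/v DMSO, duplicates); MitoTracker Red CMXRos 250 nM loaded 30 min before 3.7% formaldehyde fixation, imaged by HCS fluorescence. Bidirectional fit versus DMSO.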

[3] = APR_HepG2_MitoticArrest_72hr: Apredica 72-hour HepG2 Assay for Mitotic Arrest (AID 2282918); details: high-content imaging, actives raise or lower the signal
In short: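 HepG2 cells were exposed for 72 hr to compound at 0.39–200 uM (10 concentrations, duplicate) in 0.5% v/v DMSO, fixed in 3.7% formaldehyde, immunostained for phospho-histone H3 with Hoechst 33342 and imaged by high-content fluorescence; bidirectional fits versus DMSO.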

[4] = APR_HepG2_MicrotubuleCSK_72hr: Apredica 72-hour HepG2 Assay for Microtubule CSK Stabilty (AID 2282919); details: HepG2 microtubule cytoskeleton, high-content imaging, actives raise or lower the signal
In short: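 HepG2 human liver cells were dosed for 72 h at ten concentrations from 0.39 to 200 uM in duplicate (0.5% v/v DMSO final). Fixed, permeabilized cells were immunostained for alpha-tubulin (Cy5) with a Hoechst counterstain and imaged at 20x.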

[5] = APR_HepG2_P-H2AX_24hr: Apredica 24-hour HepG2 Assay for H2AX Phosphorylation (AID 2282920); details: high-content imaging, actives raise or lower the signal
In short: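 HepG2 human liver cells were exposed for 24 hr to compounds at 0.39–200 uM in duplicate, with 0.5% v/v DMSO final. Fixed cells were immunostained for phospho-histone H2A.x plus Hoechst 33342, imaged by HCS fluorescence, and fitted bidirectionally against DMSO.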

[6] = APR_HepG2_StressKinase_72hr: Apredica 72-hour HepG2 Assay for Stress Kinase (AID 2282921); details: HepG2 stress kinase (phospho-c-Jun) imaging, actives raise or lower the signal
In short: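 HepG2 cells treated 72 hr with 0.39–200 uM compound, 0.5% v/v DMSO, duplicate wells. After formaldehyde fixation and Triton permeabilization, stained with anti-phospho-c-Jun (1:500) and Cy3 secondary, imaged at 20x. Fitted in both directions against DMSO.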

[7] = APR_HepG2_StressKinase_24hr: Apredica 24-hour HepG2 Assay for Stress Kinase (AID 2282922); details: HepG2 stress kinase (phospho-c-Jun) imaging, actives raise or lower the signal
In short: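 HepG2 cells exposed 24 hr to compound at 0.39–200 uM (10 concentrations, duplicate), 0.5% v/v DMSO final. Fixed in 3.7% formaldehyde, permeabilized with Triton X-100, immunolabeled for phospho-c-Jun with Hoechst 33342; HCS fluorescence imaging, bidirectional fit versus DMSO.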

[8] = APR_HepG2_p53Act_72hr: Apredica 72-hour HepG2 Assay for p53 Activation (AID 2282923); details: high-content imaging, actives raise or lower the signal;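 note: average cellular p53 protein immunofluorescence intensity in HepG2 cells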
In short: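 HepG2 cells exposed 72 h to 0.39–200 uM in 0.5% DMSO, duplicates. Fixed, permeabilized cells immunostained for p53 (Cy5) with Hoechst; imaged at 20x, fluorescence analyzed bidirectionally against DMSO.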

[9] = APR_HepG2_MitoMass_72hr: Apredica 72-hour HepG2 Assay for Mitochondrial Mass (AID 2282924); details: high-content imaging, actives raise or lower the signal;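 note: MitoTracker Red CMXRos stain intensity per cell imaged as mitochondrial mass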
In short: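 HepG2 cells were exposed for 72 hr to compounds at 0.39–200 uM (ten concentrations, duplicate, 0.5% v/v DMSO final). Live cells were stained with 250 nM MitoTracker Red CMXRos for 30 min, then fixed in 3.7% formaldehyde and imaged by HCS fluorescence.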

[10] = APR_HepG2_NuclearSize_72hr: Apredica 72-hour HepG2 Assay for Nuclear Size (AID 2282925); details: high-content imaging, actives raise or lower the signal
In short: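 HepG2 cells were exposed to compounds at ten concentrations from 0.39 to 200 uM (duplicate, 0.5% DMSO final) for 72 hr. After fixation in 3.7% formaldehyde, nuclei were stained with Hoechst 33342 (2 ug/mL) and imaged at 20x.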

[11] = ATG_CRE_CIS: Attagene CIS-FACTORIAL HepG2 Assay for human cAMP Responsive Element (CRE) binding protein 3 (AID 2282926); details: HepG2 CRE cis-reporter, Attagene multiplexed mRNA; actives raise or lower the signal
In short: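 HepG2 cells transiently transfected with a multiplexed reporter library (CRE-driven unit among them) were dosed for 24 h. Reporter mRNA was quantified by RT-PCR, fluorescent labelling, HpaI digestion and capillary electrophoresis, with bidirectional fitting against DMSO baseline.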

[12] = molecular target: CCAAT/enhancer-binding protein beta (Homo sapiens) (UniProt P17676); assay: ATG_C_EBP_CIS: Attagene CIS-FACTORIAL HepG2 Assay for human CCAAT/Enhancer Binding Protein (C/EBP) beta (AID 2282927); details: HepG2 Attagene cis-factorial transcription factor reporter; actives raise or lower the signal
Chain of CCAAT/enhancer-binding protein beta (Homo sapiens) (P17676 whole entry, looked up): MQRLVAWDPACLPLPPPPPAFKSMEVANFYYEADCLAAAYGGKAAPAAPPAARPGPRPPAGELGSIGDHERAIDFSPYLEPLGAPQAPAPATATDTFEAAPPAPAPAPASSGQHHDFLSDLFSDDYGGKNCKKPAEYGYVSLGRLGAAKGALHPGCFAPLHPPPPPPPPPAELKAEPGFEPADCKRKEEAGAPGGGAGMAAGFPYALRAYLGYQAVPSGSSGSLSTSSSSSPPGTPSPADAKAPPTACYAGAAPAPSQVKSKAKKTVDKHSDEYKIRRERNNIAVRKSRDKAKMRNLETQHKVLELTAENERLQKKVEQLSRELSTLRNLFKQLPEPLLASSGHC
In short: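 Following a 24 h incubation with test chemical, transfected HepG2 cells yielded RNA whose reporter transcripts were quantified by RT-PCR and fluorescent capillary electrophoresis, with DMSO serving as baseline for bidirectional fitting.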

[13] = ATG_DR4_LXR_CIS: Attagene CIS-FACTORIAL HepG2 Assay for human Liver X Receptor (LXR), DR4 submotif (AID 2282929); details: HepG2 Attagene DR4 cis-reporter, mRNA transcription; actives raise or lower the signal
In short: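 Readout: reporter transcript fluorescence after RT-PCR and capillary electrophoresis, fitted bidirectionally against DMSO controls. Human HepG2 liver cells carried transiently transfected multiplexed reporter constructs; endogenous transcription factor activity measured 24 h post-dosing.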

[14] = ATG_AP_1_CIS: Attagene CIS-FACTORIAL HepG2 Assay for human Activator Protein 1 (AP-1) (AID 2282931); details: HepG2 Attagene cis-factorial AP-1 reporter mRNA; actives raise or lower the signal
In short: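 Reporter transcripts were measured 24 h after dosing by RT-PCR and capillary electrophoresis of fluorescent fragments. Cells: HepG2 carrying transfected cis-regulated reporter constructs reading endogenous factor activity. Gain or loss fitted against DMSO.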

[15] = ATG_AP_2_CIS: Attagene CIS-FACTORIAL HepG2 Assay for human Activator Protein 2 (AP-2) (AID 2282932); details: HepG2 AP-2 cis-reporter, Attagene transcription factor profiling; actives raise or lower the signal
In short: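 Bidirectional curve fitting against DMSO was applied to reporter mRNA signals from HepG2 cells 24 h after dosing. Cis-promoter reporter units, transiently transfected, were read by RT-PCR plus capillary electrophoresis.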

[16] = ATG_BRE_CIS: Attagene CIS-FACTORIAL HepG2 Assay for human Bone Morphogenetic Protein (BMP) Response Element (BRE) (AID 2282933); details: HepG2 BMP response element reporter, Attagene transcription factor profiling; actives raise or lower the signal
In short: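 After a 24 h chemical treatment, transiently transfected HepG2 cells were lysed for RNA; reporter transcripts were quantified by fluorescent RT-PCR and capillary electrophoresis, normalised to DMSO.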

[17] = molecular target: Retinoic acid receptor alpha (Homo sapiens) (UniProt P10276); assay: ATG_DR5_RAR_CIS: Attagene CIS-FACTORIAL HepG2 Assay for human Retinoic Acid Receptor Alpha (RARE), DR5 submotif (AID 2282934); details: HepG2 Attagene cis-factorial RARE DR5 reporter, mRNA; actives raise or lower the signal;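 for AC50: reporter responds to endogenous RAR alpha beta and gamma in HepG2 not RARA alone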
Chain of Retinoic acid receptor alpha (Homo sapiens) (P10276 whole entry, looked up): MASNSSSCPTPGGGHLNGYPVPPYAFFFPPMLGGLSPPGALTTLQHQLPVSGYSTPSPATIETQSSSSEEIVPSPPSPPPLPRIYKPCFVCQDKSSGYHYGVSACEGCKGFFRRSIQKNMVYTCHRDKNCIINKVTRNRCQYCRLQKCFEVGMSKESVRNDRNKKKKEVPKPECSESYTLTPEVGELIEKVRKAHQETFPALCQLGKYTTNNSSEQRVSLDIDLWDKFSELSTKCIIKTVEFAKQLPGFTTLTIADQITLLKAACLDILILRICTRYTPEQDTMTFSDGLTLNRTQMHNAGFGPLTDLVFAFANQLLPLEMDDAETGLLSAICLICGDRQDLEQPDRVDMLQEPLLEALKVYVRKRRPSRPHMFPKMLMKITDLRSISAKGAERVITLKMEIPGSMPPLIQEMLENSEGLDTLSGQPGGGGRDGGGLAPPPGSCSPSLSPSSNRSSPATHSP
In short: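 Endpoint fitted in both directions relative to DMSO as negative control. It reflects DR5 cis-element reporter mRNA induction in transiently transfected HepG2 cells, measured 24 h after dosing through RT-PCR and fluorescent capillary electrophoresis.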

[18] = molecular target: Transcription factor E2F1 (Homo sapiens) (UniProt Q01094); assay: ATG_E2F_CIS: Attagene CIS-FACTORIAL HepG2 Assay for human E2F Transcription Factor 1 (AID 2282935); details: HepG2 Attagene cis-reporter, E2F reporter RNA transcripts; actives raise or lower the signal
Chain of Transcription factor E2F1 (Homo sapiens) (Q01094 whole entry, looked up): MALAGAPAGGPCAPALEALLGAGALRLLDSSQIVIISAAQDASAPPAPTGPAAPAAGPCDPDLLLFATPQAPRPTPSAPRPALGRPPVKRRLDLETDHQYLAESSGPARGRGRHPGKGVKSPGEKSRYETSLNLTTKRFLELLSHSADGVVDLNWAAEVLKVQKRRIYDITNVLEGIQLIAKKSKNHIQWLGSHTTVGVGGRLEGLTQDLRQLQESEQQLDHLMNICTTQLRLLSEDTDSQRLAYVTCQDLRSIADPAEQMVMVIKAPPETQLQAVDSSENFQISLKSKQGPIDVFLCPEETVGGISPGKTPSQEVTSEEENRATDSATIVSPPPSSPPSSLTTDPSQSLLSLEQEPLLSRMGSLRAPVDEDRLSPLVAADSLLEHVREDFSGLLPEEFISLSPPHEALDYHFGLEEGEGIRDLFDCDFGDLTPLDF
In short: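 Multiplexed cis-reporter assay: HepG2, transient transfection, 24 h dosing, mRNA quantitation by labeled RT-PCR and CE.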

[19] = ATG_CMV_CIS: Attagene CIS-FACTORIAL HepG2 Assay for human CMV (Internal Marker) (AID 2282928); details: HepG2 CMV promoter reporter, transcription factor profiling; actives raise or lower the signal;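 note: endpoint acts as a background internal control marker rather than a target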
In short: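 Endogenous transcription factor activity read in HepG2 via transfected cis-promoter reporter units. After 24 h dosing, reporter mRNA measured by RT-PCR/capillary electrophoresis; gain or loss of signal fit relative to DMSO.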

[20] = molecular target: Aryl hydrocarbon receptor (Homo sapiens) (UniProt P35869); assay: ATG_Ahr_CIS: Attagene CIS-FACTORIAL HepG2 Assay for human Aryl Hydrocarbon Receptor (Ahr) (AID 2282930); details: HepG2 AhR cis-factorial reporter transcription; actives raise or lower the signal
Chain of Aryl hydrocarbon receptor (Homo sapiens) (P35869 whole entry, looked up): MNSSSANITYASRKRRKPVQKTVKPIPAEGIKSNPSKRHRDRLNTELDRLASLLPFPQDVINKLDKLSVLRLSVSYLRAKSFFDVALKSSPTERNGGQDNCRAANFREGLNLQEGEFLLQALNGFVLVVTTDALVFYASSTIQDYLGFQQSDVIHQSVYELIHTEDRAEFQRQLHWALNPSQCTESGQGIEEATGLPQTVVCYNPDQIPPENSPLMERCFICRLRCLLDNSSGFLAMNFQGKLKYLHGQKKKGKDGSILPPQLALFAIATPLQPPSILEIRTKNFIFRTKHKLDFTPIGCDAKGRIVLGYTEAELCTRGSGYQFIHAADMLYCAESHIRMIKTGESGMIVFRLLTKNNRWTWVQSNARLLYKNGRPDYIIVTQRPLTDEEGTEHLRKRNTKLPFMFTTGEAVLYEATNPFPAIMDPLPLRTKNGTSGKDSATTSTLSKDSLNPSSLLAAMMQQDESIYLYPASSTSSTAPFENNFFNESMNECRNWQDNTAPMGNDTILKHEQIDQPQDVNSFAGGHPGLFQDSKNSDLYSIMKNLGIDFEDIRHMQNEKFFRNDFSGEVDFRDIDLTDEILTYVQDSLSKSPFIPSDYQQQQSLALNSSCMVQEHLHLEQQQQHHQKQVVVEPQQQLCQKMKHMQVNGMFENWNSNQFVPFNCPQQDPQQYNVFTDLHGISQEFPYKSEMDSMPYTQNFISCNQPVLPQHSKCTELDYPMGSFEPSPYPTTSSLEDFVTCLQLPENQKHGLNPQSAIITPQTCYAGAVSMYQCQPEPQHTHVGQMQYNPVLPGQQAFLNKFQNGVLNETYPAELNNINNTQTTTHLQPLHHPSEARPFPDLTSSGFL
In short: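 Values derive from bidirectional fitting against DMSO negative control. Underlying signal: cis-element reporter mRNA in transiently transfected HepG2, harvested 24 h post-dose and measured by RT-PCR plus capillary electrophoresis.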

Measured: AC50

Nc1ccc(Oc2ccc(N)cc2)cc1
not listed: [19] | [20]
inactive: all other assays above

COc1cc(C=O)cc2c1[C@H](COC(N)=O)[C@]1(OC(C)=O)ON2C[C@H]2[C@@H]1N2C(C)=O
active: [11] 33.4 µM | [12] 61 µM | [13] 0.0512 µM | [14] 61.4 µM | [15] 33.4 µM | [18] 61.5 µM
not listed: [10] | [17] | [20]
inactive: all other assays above

Cc1ccc(N=C=O)cc1N=C=O
not listed: [14] | [19] | [20]
inactive: all other assays above

Nc1ccc([N+](=O)[O-])cc1
not listed: [10] | [17] | [20]
inactive: all other assays above

CN(C)C(=O)Nc1ccc(Cl)cc1
active: [20] 58.5 µM
not listed: [17]
inactive: all other assays above

COP(=S)(OC)SCN1C(=O)c2ccccc2C1=O
not listed: [10] | [14] | [17] | [18]
inactive: all other assays above

CO[C@@H]1[C@H](OC(=O)NC(=O)CCl)CC[C@]2(CO2)[C@H]1[C@@]1(C)O[C@@H]1CC=C(C)C
active: [13] 10.2 µM
not listed: [18]
inactive: all other assays above

[As]#[In]
not listed: [14] | [20]
inactive: all other assays above

ClCCOCCCl
not listed: [14] | [18] | [19] | [20]
inactive: all other assays above

CCOc1cccc(C2(N3CCN(c4ccccc4)CC3)CCC(C)CC2)c1 (stereo not drawn)
not listed: [20]
inactive: all other assays above

O=C1CCCO1
not listed: [10] | [14] | [18]
inactive: all other assays above

CC(C)(O)c1cnn2c(-c3ccc(F)c(-c4c(F)cccc4C#N)c3)cnc2n1
inactive: [6] | [8] | [10] | [12] | [19] | [15] | [16] | [17]
active: [1] 30.1 µM | [2] 83.9 µM | [3] 25.9 µM | [4] 78.8 µM | [5] 31.4 µM | [7] 51.5 µM | [9] 76.1 µM | [11] 40 µM | [13] 27.5 µM | [14] 67.1 µM

O=C(O)C1C2CCC(O2)C1C(=O)O (stereo not drawn)
active: [1] 22.2 µM | [3] 19.6 µM | [5] 29.4 µM | [8] 21.2 µM | [9] 50.2 µM | [10] 36 µM | [11] 80.7 µM | [17] 75.4 µM
not listed: [14] | [19] | [20]
inactive: all other assays above

CC(O)CCO (stereo not drawn)
not listed: [3] | [18]
inactive: all other assays above

CC(C)N(Cc1ccccc1)C(=O)C(C)(C)C
not listed: [3] | [14] | [20]
inactive: all other assays above
